Common to all, as to assay: DAPPL (digital affinity profiling via proximity ligation, sequencing); 10 mM Tris-HCl pH 7.5, 50 mM NaCl, 1 mM DTT, 4% glycerol, room temperature, 30 min; GST-TFs on glutathione beads, 16-mer random dsDNA library, 0.1% formaldehyde crosslink after washing; high values mean tight binding
The target in one assay is T1, FEV (Homo sapiens, UniProt Q99581 1-238).
T1 sequence: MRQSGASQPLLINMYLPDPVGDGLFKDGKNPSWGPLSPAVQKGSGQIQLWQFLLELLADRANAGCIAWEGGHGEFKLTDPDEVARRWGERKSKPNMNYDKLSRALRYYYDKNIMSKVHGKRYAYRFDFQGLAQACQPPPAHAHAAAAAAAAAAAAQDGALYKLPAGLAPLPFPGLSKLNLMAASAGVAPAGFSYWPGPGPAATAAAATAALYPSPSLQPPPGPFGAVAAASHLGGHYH
As to conditions: protein: recombinant; tags: N-terminal GST; dsDNA, one strand shown. The gist of the method: (§1)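 Human transcription factors fused to GST were expressed in yeast, captured on glutathione beads, given DNA barcodes and pooled with a GST-only negative control. Pools were incubated with 200 nmole of a 16-mer random double-stranded DNA library in Tris/NaCl/DTT/glycerol buffer at room temperature for 30 min. They were then washed, crosslinked with 0.1% formaldehyde, proximity-ligated (BsaI/T4 ligase, 1 h, 37 °C), PCR-amplified and sequenced on an Illumina NextSeq500. Binding signal is each 6-mer's read frequency for a factor divided by its frequency for the GST control.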

The next assay has as its target ETV5 (Homo sapiens, UniProt P41161 1-510). The note with it: protein: recombinant; tags: N-terminal GST; dsDNA, one strand shown. The gist of the method:
as §1

Another assay deals with HSF1 (Homo sapiens, UniProt Q00613 1-529). As to conditions: protein: recombinant; tags: N-terminal GST; chain copies: 3; dsDNA, one strand shown. The gist of the method:
as §1

A further assay addresses T2, SPIC (Homo sapiens, UniProt Q8N5J4 1-248).
T2 sequence: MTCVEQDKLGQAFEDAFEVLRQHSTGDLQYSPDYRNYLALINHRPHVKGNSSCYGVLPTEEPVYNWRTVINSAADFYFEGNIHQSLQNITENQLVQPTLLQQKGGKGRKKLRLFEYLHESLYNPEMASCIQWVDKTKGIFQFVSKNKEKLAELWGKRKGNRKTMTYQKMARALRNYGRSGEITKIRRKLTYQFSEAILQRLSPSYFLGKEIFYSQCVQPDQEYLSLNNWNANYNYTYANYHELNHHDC
As to conditions: protein: recombinant; tags: N-terminal GST; dsDNA, one strand shown. The essentials:
as §1

The target of a further assay is ELF4 (Homo sapiens, UniProt Q99607 1-663). The note with it: protein: recombinant; tags: N-terminal GST; dsDNA, one strand shown. The gist of the method:
as §1

The target of the next assay is T3, ELK4 (Homo sapiens, UniProt P28324-2 1-405).
T3 sequence: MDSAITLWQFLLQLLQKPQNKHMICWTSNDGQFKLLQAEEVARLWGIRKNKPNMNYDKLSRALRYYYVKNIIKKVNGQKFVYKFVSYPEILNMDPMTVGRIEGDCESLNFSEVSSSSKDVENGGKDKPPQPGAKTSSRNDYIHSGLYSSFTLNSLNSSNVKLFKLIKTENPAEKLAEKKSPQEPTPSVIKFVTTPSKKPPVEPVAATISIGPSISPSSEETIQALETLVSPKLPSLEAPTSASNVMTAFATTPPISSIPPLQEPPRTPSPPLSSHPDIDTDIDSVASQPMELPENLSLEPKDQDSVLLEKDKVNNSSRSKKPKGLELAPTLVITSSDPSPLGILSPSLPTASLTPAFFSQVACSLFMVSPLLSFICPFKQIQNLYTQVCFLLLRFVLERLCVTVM
As to conditions: protein: recombinant; tags: N-terminal GST; dsDNA, one strand shown. The gist of the method: as §1

The next assay addresses T4, ETV2 (Homo sapiens, UniProt O00321 1-342).
T4 sequence: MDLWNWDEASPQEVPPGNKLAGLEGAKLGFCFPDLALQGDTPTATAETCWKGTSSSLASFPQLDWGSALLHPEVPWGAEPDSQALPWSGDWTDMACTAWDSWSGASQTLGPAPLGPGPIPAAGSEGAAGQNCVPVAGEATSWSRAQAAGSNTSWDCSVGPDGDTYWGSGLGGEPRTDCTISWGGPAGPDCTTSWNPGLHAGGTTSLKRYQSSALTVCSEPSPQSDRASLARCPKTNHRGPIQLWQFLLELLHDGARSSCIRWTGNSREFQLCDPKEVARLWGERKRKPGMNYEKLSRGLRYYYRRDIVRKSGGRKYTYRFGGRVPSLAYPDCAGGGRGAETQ
The note with it: protein: recombinant; tags: N-terminal GST; dsDNA, one strand shown. The gist of the method: as §1

The target of another assay is T5, ELF3 (Homo sapiens, UniProt P78545 1-371).
T5 sequence: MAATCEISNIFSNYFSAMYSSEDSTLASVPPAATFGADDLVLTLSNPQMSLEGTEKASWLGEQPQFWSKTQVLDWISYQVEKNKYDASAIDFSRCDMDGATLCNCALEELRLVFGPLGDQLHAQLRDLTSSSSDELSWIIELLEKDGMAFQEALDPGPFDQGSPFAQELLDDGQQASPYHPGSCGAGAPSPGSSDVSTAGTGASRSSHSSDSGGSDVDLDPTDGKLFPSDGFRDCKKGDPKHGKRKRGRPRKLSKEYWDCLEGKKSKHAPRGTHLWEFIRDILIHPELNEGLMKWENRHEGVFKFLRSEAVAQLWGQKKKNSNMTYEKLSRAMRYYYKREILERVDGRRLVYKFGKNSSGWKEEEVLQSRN
The note with it: protein: recombinant; tags: N-terminal GST; dsDNA, one strand shown. The gist of the method:
as §1

For a further assay, the target named is CRX (Homo sapiens, UniProt O43186 1-299). The note with it: protein: recombinant; tags: N-terminal GST; dsDNA, one strand shown. The essentials: as §1
A further assay deals with ETV1 (Homo sapiens, UniProt P50549 1-477). As to conditions: protein: recombinant; tags: N-terminal GST; dsDNA, one strand shown. The gist of the method: as §1
The target of the next assay is T6, ERF (Homo sapiens, UniProt P50548 1-548).
T6 sequence: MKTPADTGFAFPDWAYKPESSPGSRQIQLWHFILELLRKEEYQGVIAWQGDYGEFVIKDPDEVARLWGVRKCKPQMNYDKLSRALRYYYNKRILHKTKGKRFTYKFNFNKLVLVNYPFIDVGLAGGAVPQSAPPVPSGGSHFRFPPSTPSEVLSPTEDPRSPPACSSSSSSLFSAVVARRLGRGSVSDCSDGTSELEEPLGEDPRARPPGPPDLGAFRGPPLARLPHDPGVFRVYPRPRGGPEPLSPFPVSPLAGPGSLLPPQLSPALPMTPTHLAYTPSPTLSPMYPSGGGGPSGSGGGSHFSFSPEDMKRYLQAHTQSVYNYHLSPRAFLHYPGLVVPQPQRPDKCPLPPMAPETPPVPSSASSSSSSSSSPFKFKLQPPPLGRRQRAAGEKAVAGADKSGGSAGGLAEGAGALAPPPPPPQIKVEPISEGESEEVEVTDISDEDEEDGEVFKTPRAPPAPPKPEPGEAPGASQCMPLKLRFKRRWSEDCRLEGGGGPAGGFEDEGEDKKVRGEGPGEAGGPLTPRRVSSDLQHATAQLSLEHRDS
As to conditions: protein: recombinant; tags: N-terminal GST; dsDNA, one strand shown. The gist of the method: as §1

In another assay the target is T7, ETV3L (Homo sapiens, UniProt Q6ZN32 1-361).
T7 sequence: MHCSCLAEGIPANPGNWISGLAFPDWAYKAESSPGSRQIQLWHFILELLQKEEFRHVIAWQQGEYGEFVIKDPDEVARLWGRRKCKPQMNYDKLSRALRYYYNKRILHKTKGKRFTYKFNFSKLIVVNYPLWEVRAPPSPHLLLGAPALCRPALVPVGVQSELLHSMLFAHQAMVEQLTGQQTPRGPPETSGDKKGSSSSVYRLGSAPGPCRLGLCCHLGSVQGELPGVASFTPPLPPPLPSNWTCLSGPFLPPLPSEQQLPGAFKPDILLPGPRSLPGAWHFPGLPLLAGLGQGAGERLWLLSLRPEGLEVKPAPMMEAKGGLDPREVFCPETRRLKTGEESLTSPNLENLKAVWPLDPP
The note with it: protein: recombinant; tags: N-terminal GST; dsDNA, one strand shown. The gist of the method:
as §1

The next assay deals with T8, ETS2 (Homo sapiens, UniProt P15036 1-469).
T8 sequence: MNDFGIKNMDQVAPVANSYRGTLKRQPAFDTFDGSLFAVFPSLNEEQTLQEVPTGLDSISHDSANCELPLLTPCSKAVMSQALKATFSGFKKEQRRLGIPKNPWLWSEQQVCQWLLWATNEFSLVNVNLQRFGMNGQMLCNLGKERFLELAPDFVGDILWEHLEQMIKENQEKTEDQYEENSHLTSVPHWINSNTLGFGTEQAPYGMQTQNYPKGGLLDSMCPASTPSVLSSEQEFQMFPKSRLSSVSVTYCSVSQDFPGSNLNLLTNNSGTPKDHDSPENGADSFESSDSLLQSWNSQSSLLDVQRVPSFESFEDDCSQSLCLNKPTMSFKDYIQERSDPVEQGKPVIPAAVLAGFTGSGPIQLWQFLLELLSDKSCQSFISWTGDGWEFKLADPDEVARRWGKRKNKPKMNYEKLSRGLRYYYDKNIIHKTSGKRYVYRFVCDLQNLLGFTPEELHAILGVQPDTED
As to conditions: protein: recombinant; tags: N-terminal GST; dsDNA, one strand shown. The essentials: as §1

In a further assay the target is T9, SPDEF (Homo sapiens, UniProt O95238 1-335).
T9 sequence: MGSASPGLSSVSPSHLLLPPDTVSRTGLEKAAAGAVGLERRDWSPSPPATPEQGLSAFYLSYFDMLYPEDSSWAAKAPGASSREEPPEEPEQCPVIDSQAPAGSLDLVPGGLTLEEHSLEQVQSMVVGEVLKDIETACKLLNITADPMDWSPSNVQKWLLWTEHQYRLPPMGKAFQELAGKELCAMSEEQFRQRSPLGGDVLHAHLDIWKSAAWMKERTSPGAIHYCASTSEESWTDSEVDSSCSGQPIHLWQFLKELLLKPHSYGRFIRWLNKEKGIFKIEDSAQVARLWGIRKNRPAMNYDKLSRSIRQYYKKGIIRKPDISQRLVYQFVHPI
The note with it: protein: recombinant; tags: N-terminal GST; dsDNA, one strand shown. The gist of the method: as §1

A further assay addresses T10, ETV7 (Homo sapiens, UniProt Q9Y603 1-341).
T10 sequence: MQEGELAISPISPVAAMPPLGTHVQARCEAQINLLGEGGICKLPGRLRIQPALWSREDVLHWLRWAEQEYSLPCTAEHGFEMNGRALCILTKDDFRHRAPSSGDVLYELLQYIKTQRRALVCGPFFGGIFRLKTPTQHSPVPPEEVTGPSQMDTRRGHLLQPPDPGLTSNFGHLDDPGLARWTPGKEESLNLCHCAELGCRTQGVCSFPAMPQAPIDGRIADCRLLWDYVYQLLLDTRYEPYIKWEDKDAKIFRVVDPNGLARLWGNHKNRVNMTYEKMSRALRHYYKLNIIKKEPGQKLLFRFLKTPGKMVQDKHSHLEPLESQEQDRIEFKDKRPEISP
As to conditions: protein: recombinant; tags: N-terminal GST; dsDNA, one strand shown. The gist of the method: as §1

The next assay deals with T11, ELF5 (Homo sapiens, UniProt Q9UKW6-2 1-255).
T11 sequence: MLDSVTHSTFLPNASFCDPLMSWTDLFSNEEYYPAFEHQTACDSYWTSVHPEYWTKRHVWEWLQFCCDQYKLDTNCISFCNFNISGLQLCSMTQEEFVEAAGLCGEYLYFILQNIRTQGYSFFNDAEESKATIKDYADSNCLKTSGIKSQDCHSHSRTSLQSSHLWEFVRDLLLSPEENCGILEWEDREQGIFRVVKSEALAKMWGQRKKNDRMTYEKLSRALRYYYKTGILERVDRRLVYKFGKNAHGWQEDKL
As to conditions: protein: recombinant; tags: N-terminal GST; dsDNA, one strand shown. The essentials:
as §1

For a further assay, the target named is T12, ETV3 (Homo sapiens, UniProt P41162-2 1-143).
T12 sequence: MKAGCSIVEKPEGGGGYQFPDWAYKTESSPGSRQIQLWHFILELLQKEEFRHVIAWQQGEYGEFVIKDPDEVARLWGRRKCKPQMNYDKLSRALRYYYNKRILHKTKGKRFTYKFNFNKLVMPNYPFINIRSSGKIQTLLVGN
The note with it: protein: recombinant; tags: N-terminal GST; dsDNA, one strand shown. The essentials: as §1

The target in another assay is ETV6 (Homo sapiens, UniProt P41212 1-452). The note with it: protein: recombinant; tags: N-terminal GST; dsDNA, one strand shown. The gist of the method:
as §1

Chain of ELF4 (Q99607 whole entry): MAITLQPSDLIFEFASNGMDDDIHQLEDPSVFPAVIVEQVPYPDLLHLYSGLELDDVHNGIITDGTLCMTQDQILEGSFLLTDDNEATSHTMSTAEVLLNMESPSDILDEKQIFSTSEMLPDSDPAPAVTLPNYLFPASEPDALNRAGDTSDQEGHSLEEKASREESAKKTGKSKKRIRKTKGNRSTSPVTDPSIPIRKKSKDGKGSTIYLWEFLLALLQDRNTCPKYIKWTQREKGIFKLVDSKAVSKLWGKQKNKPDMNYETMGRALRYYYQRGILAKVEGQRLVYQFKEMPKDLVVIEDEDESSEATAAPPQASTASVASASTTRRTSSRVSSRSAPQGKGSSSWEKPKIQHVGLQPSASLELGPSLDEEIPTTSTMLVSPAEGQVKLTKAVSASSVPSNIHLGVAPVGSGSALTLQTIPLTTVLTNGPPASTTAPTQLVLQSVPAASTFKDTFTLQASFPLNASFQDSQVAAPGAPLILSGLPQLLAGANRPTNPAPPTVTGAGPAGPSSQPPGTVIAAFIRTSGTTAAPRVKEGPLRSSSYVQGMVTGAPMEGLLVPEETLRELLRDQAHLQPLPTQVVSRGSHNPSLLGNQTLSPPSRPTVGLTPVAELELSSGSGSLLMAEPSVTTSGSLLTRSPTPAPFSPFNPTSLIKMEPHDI
Chain of ETV6 (P41212 whole entry): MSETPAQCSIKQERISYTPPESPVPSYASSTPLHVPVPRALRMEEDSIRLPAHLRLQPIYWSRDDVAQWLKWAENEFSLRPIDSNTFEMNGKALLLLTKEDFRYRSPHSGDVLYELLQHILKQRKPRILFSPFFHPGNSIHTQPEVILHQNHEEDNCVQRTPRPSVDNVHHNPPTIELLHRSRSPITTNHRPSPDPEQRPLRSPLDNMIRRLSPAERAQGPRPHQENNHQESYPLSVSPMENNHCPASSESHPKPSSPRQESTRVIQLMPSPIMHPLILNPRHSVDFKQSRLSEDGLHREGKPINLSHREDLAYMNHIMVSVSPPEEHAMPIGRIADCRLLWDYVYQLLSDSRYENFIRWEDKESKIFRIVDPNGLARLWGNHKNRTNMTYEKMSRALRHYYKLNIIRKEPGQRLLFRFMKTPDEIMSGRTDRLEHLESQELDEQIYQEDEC
Chain of ETV5 (P41161 whole entry): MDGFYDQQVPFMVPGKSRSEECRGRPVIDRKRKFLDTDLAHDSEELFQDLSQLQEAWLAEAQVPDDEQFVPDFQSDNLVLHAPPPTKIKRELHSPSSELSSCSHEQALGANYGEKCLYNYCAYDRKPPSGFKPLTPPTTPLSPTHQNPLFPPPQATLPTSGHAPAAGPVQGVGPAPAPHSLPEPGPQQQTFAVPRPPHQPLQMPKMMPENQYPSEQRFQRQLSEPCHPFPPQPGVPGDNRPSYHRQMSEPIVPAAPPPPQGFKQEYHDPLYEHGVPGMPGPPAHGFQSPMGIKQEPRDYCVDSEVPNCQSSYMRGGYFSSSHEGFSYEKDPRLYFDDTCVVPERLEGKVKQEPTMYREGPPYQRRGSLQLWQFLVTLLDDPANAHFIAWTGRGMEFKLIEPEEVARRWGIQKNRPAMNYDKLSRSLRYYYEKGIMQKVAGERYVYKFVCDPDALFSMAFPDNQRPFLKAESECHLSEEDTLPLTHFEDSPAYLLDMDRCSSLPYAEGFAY
Chain of CRX (O43186 whole entry): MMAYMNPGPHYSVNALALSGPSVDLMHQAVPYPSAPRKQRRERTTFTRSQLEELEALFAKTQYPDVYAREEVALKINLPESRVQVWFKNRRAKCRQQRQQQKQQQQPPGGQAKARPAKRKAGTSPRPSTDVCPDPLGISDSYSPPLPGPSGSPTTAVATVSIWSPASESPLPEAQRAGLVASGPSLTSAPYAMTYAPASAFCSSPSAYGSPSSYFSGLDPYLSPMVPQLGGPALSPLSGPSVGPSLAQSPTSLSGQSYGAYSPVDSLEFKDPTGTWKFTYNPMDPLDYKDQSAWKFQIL
Chain of ETV1 (P50549 whole entry): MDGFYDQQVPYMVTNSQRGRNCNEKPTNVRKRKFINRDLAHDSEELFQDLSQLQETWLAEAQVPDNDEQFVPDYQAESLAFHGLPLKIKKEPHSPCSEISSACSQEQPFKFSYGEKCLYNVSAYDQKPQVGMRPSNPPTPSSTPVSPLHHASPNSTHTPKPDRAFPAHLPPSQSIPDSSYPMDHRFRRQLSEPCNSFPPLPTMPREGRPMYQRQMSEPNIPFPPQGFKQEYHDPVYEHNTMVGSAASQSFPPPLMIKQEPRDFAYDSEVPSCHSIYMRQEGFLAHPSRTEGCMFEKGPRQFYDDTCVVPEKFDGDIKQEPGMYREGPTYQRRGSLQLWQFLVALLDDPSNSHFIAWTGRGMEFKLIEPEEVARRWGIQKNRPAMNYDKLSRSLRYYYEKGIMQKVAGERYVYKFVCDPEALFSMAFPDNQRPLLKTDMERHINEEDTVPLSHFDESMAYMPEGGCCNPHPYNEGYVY
Chain of HSF1 (Q00613 whole entry): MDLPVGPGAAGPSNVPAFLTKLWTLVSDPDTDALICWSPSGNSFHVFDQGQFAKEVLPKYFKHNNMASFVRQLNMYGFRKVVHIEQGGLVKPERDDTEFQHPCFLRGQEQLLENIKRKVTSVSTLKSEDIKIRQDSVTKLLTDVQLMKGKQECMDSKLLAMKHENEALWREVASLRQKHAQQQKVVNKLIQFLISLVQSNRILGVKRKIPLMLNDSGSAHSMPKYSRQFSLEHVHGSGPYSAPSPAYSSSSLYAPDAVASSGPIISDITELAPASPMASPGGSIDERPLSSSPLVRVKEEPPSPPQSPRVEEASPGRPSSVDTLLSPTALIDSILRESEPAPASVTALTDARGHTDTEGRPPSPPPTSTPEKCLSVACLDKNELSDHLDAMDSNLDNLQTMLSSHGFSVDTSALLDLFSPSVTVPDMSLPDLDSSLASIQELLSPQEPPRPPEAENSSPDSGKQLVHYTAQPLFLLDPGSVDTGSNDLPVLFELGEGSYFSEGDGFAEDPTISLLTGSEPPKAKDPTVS

Consider TTGTGG, for which the binding signal in the assay with FEV is 1.27 fold enrichment (6-mer frequency, TF over GST control); with ETV5 it was 1.41 fold enrichment (6-mer frequency, TF over GST control); in the assay with HSF1, 1.37 fold enrichment (6-mer frequency, TF over GST control); with SPIC it was 1.44 fold enrichment (6-mer frequency, TF over GST control); in the assay with ELF4, 1.51 fold enrichment (6-mer frequency, TF over GST control); in the assay with ELK4, 1.35 fold enrichment (6-mer frequency, TF over GST control). Moreover, the binding signal with ETV2 is 1.29 fold enrichment (6-mer frequency, TF over GST control); with ELF3 it was 1.34 fold enrichment (6-mer frequency, TF over GST control); in the assay with CRX, 1.46 fold enrichment (6-mer frequency, TF over GST control); with ETV1 it was 1.27 fold enrichment (6-mer frequency, TF over GST control); with ERF it was 1.33 fold enrichment (6-mer frequency, TF over GST control); in the assay with ETV3L it was 1.6 fold enrichment (6-mer frequency, TF over GST control). The binding signal was 1.36 fold enrichment (6-mer frequency, TF over GST control) in the assay with ETS2; 1.31 fold enrichment (6-mer frequency, TF over GST control) with SPDEF; 1.34 fold enrichment (6-mer frequency, TF over GST control) with ETV7; 1.32 fold enrichment (6-mer frequency, TF over GST control) with ELF5; 1.37 fold enrichment (6-mer frequency, TF over GST control) in the assay with ETV3; 1.29 fold enrichment (6-mer frequency, TF over GST control) with ETV6.

(Values after paper PMC7862700, “An all-to-all approach to the identification of sequence-specific readers for epigenetic DNA modifications on cytosine”.)
